Data from PMC10812921, “Transcriptional Coactivator BOB1 (OBF1, OCA-B) Modulates the Specificity of DNA Recognition by the POU-Domain Factors OCT1 and OCT2 in a Monomeric Configuration”.

The sequences below were run against POU1 (OCT1 POU domain) (human, UniProt P14859 260-458) (assay: EMSA-SELEX-seq; no BOB1; 20 mM Tris-HCl pH 7.6, 140 mM NaCl, 10% glycerol, 0.5 mM EDTA, 0.05% Triton X-100, 0.1 mg/mL BSA, 0.1 mg/mL poly(dI-dC), 5 mM DTT, room temperature, 20 min; high values mean tight binding). Conditions: protein: recombinant; dsDNA, one strand shown.
POU1 (OCT1 POU domain), sequence (P14859 260-458): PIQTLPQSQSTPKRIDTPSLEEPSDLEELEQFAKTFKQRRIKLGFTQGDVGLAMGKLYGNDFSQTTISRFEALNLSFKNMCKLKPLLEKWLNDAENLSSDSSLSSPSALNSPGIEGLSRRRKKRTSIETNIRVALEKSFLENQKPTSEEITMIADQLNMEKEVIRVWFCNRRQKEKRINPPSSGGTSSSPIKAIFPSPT
Outline: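 A double-stranded random 35-nt library (300 ng, PCR-amplified) was incubated with 30 ng tagged POU-domain protein, with or without 28 ng coactivator protein, in 20 μL Tris–HCl pH 7.6 binding buffer for 20 min at RT. The proteins had been expressed in E. coli BL21, purified under denaturing conditions and renatured. Complex bands from native 6% PAGE were eluted and PCR-amplified over four rounds, then sequenced on Illumina. For binding preference, the percentage of sequenced 8-mers matching a motif pattern was calculated.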
With AATAAAAG the binding signal was 0.106 % of ANNNNAAN 8-mers. AACTAAAA was tested, and the binding signal was 0.0431 % of ANNNNAAN 8-mers. For AACCAAAG, the binding signal was 0.0336 % of ANNNNAAN 8-mers. For ACTTCAAC, the binding signal was 0.0145 % of ANNNNAAN 8-mers. For AGGGGAAG, the binding signal was 0.0557 % of ANNNNAAN 8-mers. ACTAGAAA was tested, and the binding signal was 0.032 % of ANNNNAAN 8-mers. With ATTGAAAC the binding signal was 0.0431 % of ANNNNAAN 8-mers. With AACGTAAG the binding signal was 0.0301 % of ANNNNAAN 8-mers. In the case of ATGGGAAT, the binding signal is reported as 0.117 % of ANNNNAAN 8-mers. For AATGCAAG, the binding signal was 0.0671 % of ANNNNAAN 8-mers. ATGTGAAT was tested, and the binding signal was 0.138 % of ANNNNAAN 8-mers. With AATTAAAG the binding signal was 0.187 % of ANNNNAAN 8-mers. With AAAGAAAT the binding signal was 0.145 % of ANNNNAAN 8-mers. For ACTATAAA, the binding signal was 0.0439 % of ANNNNAAN 8-mers. In the case of ACTAAAAG, the binding signal is reported as 0.0282 % of ANNNNAAN 8-mers. For ACATCAAC, the binding signal was 0.0172 % of ANNNNAAN 8-mers. For AAGTAAAA, the binding signal was 0.108 % of ANNNNAAN 8-mers. With ACAATAAT the binding signal was 0.0778 % of ANNNNAAN 8-mers. ACCAAAAA was tested, and the binding signal was 0.0336 % of ANNNNAAN 8-mers. With AATCCAAT the binding signal was 0.0507 % of ANNNNAAN 8-mers. For AGTTAAAT, the binding signal was 0.219 % of ANNNNAAN 8-mers. For ACTGCAAA, the binding signal was 0.0416 % of ANNNNAAN 8-mers. With AAACGAAT the binding signal was 0.0767 % of ANNNNAAN 8-mers. For ATTTAAAG, the binding signal was 0.183 % of ANNNNAAN 8-mers. AACGGAAG was tested, and the binding signal was 0.0168 % of ANNNNAAN 8-mers. For AGTAGAAC, the binding signal was 0.0271 % of ANNNNAAN 8-mers. ACCAGAAT was tested, and the binding signal was 0.032 % of ANNNNAAN 8-mers. In the case of ATTGCAAT, the binding signal is reported as 0.0561 % of ANNNNAAN 8-mers. For ATCACAAG, the binding signal was 0.0225 % of ANNNNAAN 8-mers. With AGCCTAAG the binding signal was 0.0183 % of ANNNNAAN 8-mers. With ATATGAAG the binding signal was 0.0545 % of ANNNNAAN 8-mers. For ACGCTAAG, the binding signal was 0.0202 % of ANNNNAAN 8-mers. In the case of AGGAAAAT, the binding signal is reported as 0.287 % of ANNNNAAN 8-mers. AGCGAAAT was tested, and the binding signal was 0.0526 % of ANNNNAAN 8-mers. With ATTGAAAT the binding signal was 0.257 % of ANNNNAAN 8-mers. For ATCGAAAG, the binding signal was 0.0294 % of ANNNNAAN 8-mers. In the case of AAGGCAAC, the binding signal is reported as 0.0187 % of ANNNNAAN 8-mers. In the case of AGATCAAT, the binding signal is reported as 0.0465 % of ANNNNAAN 8-mers. For ATAAAAAG, the binding signal was 0.0915 % of ANNNNAAN 8-mers. With AGAAAAAA the binding signal was 0.0767 % of ANNNNAAN 8-mers.
